The list is not random: actives were taken first. Their share in the collection is about 6.3%.
MK inhibit: S. pneumoniae mevalonate kinase inhibition. inhibition, % at 10 µM. actives 0.48% (n = 65,000). purified MK, PK/LDH-coupled NADH absorbance 340 nm;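 active = ranked among the strongest by inhibition in the single 10 µM screen, a fixed top-ranked set picked for dose follow-up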
Spn PMK inh: blocks S. pneumoniae phosphomevalonate kinase. purified PMK, PK/LDH-coupled NADH absorbance 340 nm. inhibition, % at 10 µM. actives 0.49% (n = 65,000). AID 539;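 active = top-ranked compounds by inhibition in the single 10 µM screen, taking a fixed number of the strongest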;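 note: 0% = full reaction with DMSO carrier and 100% = background rate without enzyme reaction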
NADH enzymes: blocks coupling enzymes of NAD/NADH assays | coupled PK/LDH NADH assays, four targets | IC50, µM (highest dose often 10 µM), without a hit: top-dose inhibition | actives 0.02% (n = 65,000);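 active = single-dose screening hits from any of four coupled enzyme assays that gave an IC50 when retested across doses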;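 note: the DPM-DC format reads NADH fluorescence rather than 340 nm absorbance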
A340 absorber: compounds absorbing at 340 nm; compound absorbance at 340 nm, fold over control; fold change at 10 µM; 65,000 tested, under 10 active; AID 708;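 active = at 10 µM dose, initial 340 nm absorbance at least 2 fold that of control wells; inactive = change under 2 fold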;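 note: initial absorbance extrapolated from kinetic A340 decline of NADH oxidation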
Fluor 339 460: intrinsic fluorescence of library compounds, ex339/em460 – biochemical, MLSMR library, data from DPM-DC assay, artefact control, profiling panel; actives 5.5% (n = 65,000); compound autofluorescence, ex339/em460 nm, NADH buffer; hits give high values; 1 = no-compound wells, NADH background; fluorescence fold increase at 10 µM; AID 709;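 active = at 10 µM, mean starting fluorescence two-fold or more over control wells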;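 note: signal is the first read of a kinetic run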
Spn DPM-DC inh: blocks S. pneumoniae diphosphomevalonate decarboxylase. purified DPM-DC, PK/LDH coupled NADH fluorescence. actives 0.49% (n = 65,000). calls only at 10 µM;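 active = the 320 compounds with the highest percent inhibition in the single-dose primary screen, excluding strongly autofluorescent ones, cut at about 32% in these data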;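 note: kinetic rate of NADH fluorescence loss reporting ADP formed by the decarboxylase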
Active calls of the source: *; i = inactive; . = not tested or not shown; + = active, no number.

SMILES	MK inhibit	Spn PMK inh	NADH enzymes	A340 absorber	Fluor 339 460	Spn DPM-DC inh
O=C(c1ccco1)N1CCN(c2nc3ccccc3n3nnnc23)CC1	0	18	6%	1.1	1.6	i
CC(C)Cn1nc(NC(=O)C(C)(C)C)c2cc3ccccc3nc21	0	5	6%	1	1.7	i
CCOCCCn1c(=N)c(C(N)=S)cc2c(=O)n3cccc(C)c3nc21	4	1	9%	1.2	1.9	i
CCOC(=O)c1c(-c2ccccc2)csc1NC(=O)c1nn(CC)cc1Br	4	4	4%	1.1	3.5*	.
Cc1ccc2nc3c(cc(C(=O)NCc4ccccc4)c(=N)n3CCCn3ccnc3)c(=O)n2c1	0	6	3%	1.1	3.8*	.
O=C(O)c1cc(S(=O)(=O)O)ccc1O	1	3	1%	1	1.3	i
CC(=O)Oc1ccc2oc(C)c(C(=O)N3CCOCC3)c2c1	0	0	0%	1	1.1	i
Cc1noc(C)c1CSc1cc(C)c2ccccc2n1	10	16	9%	1	1	i
COc1ccc(-c2cc3nc(C4CCN(C(=O)OC(C)(C)C)CC4)c(C(=O)O)cn3n2)cc1	1	22	15%	1.1	2.7*	i
CCOC(=O)N1CCN(C(=O)c2ccc3c(=O)n(Cc4ccc(Cl)cc4)c(=S)[nH]c3c2)CC1	0	14	6%	0.99	0.97	i
CSc1nnc(-c2ccc(O)cc2)n1C	0	16	5%	1	1	i
CCOC(=O)c1cc2ccc(OC(=O)c3ccco3)cc2oc1=O	9	5	7%	1.2	3.7*	.
COC(=O)c1cccc(Nc2nc3ccccc3nc2C)c1	4	3	4%	1.1	1.3	i
O=C(Nc1ccc2oc(-c3cccnc3)nc2c1)c1cc2ccccc2o1	4	0	2%	1.1	2.1*	.
COc1ccc2[nH]cc(C(=O)CN3CCCC(C)C3)c2c1 (stereo not given)	4	25*	10%	1.1	1.1	i
COC(=O)c1cnn2c(C(F)(F)F)cc(-c3ccc(F)cc3)nc12	14	9	12%	1.1	3.3*	.
CCOC(=O)C1CCCN(C(=O)c2cnn3c(C(F)(F)F)cc(-c4ccccc4)nc23)C1 (stereo not given)	6	0	2%	1.1	1.5	i
O=C(Nc1ccc(N2CCOCC2)c(Cl)c1)c1ncn[nH]1	6	11	6%	1	1.1	i
CC(=O)c1sc(NC(=O)c2ccc(Cn3cc(Br)cn3)o2)nc1C	4	6	3%	1.1	1.1	i
CCOC(=O)c1oc2cccc(OCC(O)CNC(C)C)c2c1C (stereo not given)	13	10	12%	1	3.6*	.
CCN1CCc2c(sc3c2c(NCc2ccco2)nc2nnnn23)C1	7	9	8%	1.1	2.4*	i
C=CCc1cccc2cc(C(=O)N(CC)CC)c(=O)oc12	0	3	1%	1.1	1.2	i
Cc1ccc2cc(CCNC(=O)CC(C)(C)C)c(=O)[nH]c2c1C	10	5	8%	1.1	2*	.
CCOC(=O)N1CCN(S(=O)(=O)c2ccc(C(=O)Nc3nc4c(s3)CC(C)CC4)cc2)CC1 (stereo not given)	13	15	14%	1.1	4.6*	.
CCc1ccc(-c2cn(-c3nc(C)cc(C)n3)c(=N)o2)cc1	13	6	6%	1	1.1	i
NC(=O)c1ccsc1NC(=O)COC(=O)c1ccccc1NCc1ccco1	0	0	0%	1.1	2.1*	.
CC1(C)Cc2c(c(N3CCOCC3)nc3sc(C#N)c(N)c23)CS1	7	0	2%	1.1	2.5*	.
CCc1c(C)nc2cc(-c3cc(OC)cc(OC)c3)nn2c1N1CCCC1	4	2	2%	1	1.3	i
CN(CCc1ccccn1)Cc1ccc(Cl)cc1	59*	0	20%	1	1.1	i
CCc1ccc(OCC(=O)Nc2ccc(-c3nc4ccccc4o3)c(O)c2)cc1	11	7	9%	1.1	2.2*	.

Bioassay records as filed in PubChem BioAssay.
